Results from PubChem BioAssay (NCI).
About 79,000 compounds went through this panel and 15% of them were active in at least one assay; those are over-represented in the sample as a whole. No stated cut-off is given here; in the data, active means growth inhibition above about 70%; inactive means the rest.

Columns and labels:
[1] = NCI Yeast Anticancer Drug Screen. Data for the rad50 strain (AID 155);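 further: 0% = growth of vehicle-only cultures of the same strain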; settings: S. cerevisiae rad50 strain growth inhibition; at 50.0 µM; active compounds read high
Outline: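 Cells are treated with compound, grown, and their growth is then scored against vehicle-only cultures of the same repair-deficient yeast strain.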

[2] = NCI Yeast Anticancer Drug Screen. Data for the mec2-1 strain (AID 157); settings: S. cerevisiae mec2-1 strain, at 50.0 µM, active compounds read high
Outline: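 Vehicle-treated cultures served as reference for growth inhibition of compound-exposed mec2-1 yeast.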

[3] = NCI Yeast Anticancer Drug Screen. Data for the sgs1 mgt1 strain (AID 161);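 further: 0% = growth of cultures given vehicle only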; settings: S. cerevisiae sgs1 mgt1 strain, at 50.0 µM, active compounds read high
Outline: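 Inhibition of yeast growth, normalised to vehicle-treated controls, is reported for a strain bearing genetic alterations in DNA damage repair.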

[4] = NCI Yeast Anticancer Drug Screen. Data for the cln2 rad14 strain (AID 165);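 further: 0% = growth equal to vehicle treated cultures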; settings: S. cerevisiae cln2 rad14 strain, at 50.0 µM, active compounds read high
Outline: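 Each compound was tested on cln2 rad14 yeast. Inhibition of growth was calculated against vehicle-exposed controls.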

[5] = NCI Yeast Anticancer Drug Screen. Data for the bub3 strain (AID 167); settings: S. cerevisiae bub3 mutant strain, at 50.0 µM, active compounds read high
Outline: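 Part of a panel of yeast mutants defective in DNA damage repair or cell cycle regulation. Each strain is grown with compound, and inhibition is calculated relative to solvent-treated cultures.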

[6] = NCI Yeast Anticancer Drug Screen. Data for the mlh1 rad18 strain (AID 175); settings: S. cerevisiae mlh1 rad18 strain growth inhibition; at 50.0 µM; active compounds read high
Outline: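 Vehicle-treated cultures served as the reference for growth inhibition in a yeast strain carrying DNA damage repair alterations exposed to each compound.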

Measured: growth inhibition

CCCCCCCCCNP(=O)(OCc1ccccc1)N(CCCl)CCCl (centres undefined)
inactive: [1] 55.5% | [2] 37.2% | [3] 40.2% | [4] 34.8% | [5] -0.4% | [6] 26.4%

CC(C)C1NC(C(C)C)N2C(C(C)C)N12 (centres undefined)
inactive: [1] -0.05% | [2] -17.2% | [3] -14.3% | [4] -24.5% | [5] -2.25% | [6] -1.5%

COc1ccc2c(c1)c(CC(C)[N+](=O)[O-])c(C)n2Cc1ccccc1 (centres undefined)
inactive: [1] 6.5% | [2] 8.35% | [3] 5.65% | [4] -9.95% | [5] -3.3% | [6] 6.9%

c1cc[c]([Hg][S]c2nc3ccccc3s2)cc1
inactive: [1] -22.4% | [2] -7.1% | [3] -6.05% | [4] -37.3% | [5] -5.15% | [6] -5.1%

O=C1NC(=S)NC(=O)C1=Cc1ccncc1
inactive: [1] -19% | [2] -46.9% | [3] -7.7% | [4] 9.55% | [5] -26.9% | [6] -10.3%

CC(=N\[O-])/C(C)=N/[O-].CC(=N\[O-])/C(C)=N/[O-].[Cu+2]
inactive: [1] 42.8% | [2] 22.9% | [3] 15% | [4] -18.9% | [5] 33.5% | [6] 29.2%

NC1CC(O)C(O)CC1c1ccc2c(c1)OCO2 (centres undefined)
inactive: [1] -26.5% | [2] -4.45% | [3] -15.9% | [4] -13.9% | [5] 6.9% | [6] -17.2%

ClCCN(CCCN(CCCl)c1ccccc1)c1ccccc1
inactive: [1] 11.8% | [2] 12.7% | [3] 32.5% | [4] -8.25% | [5] -5.1% | [6] -27.9%

CCN1C(=O)NC(=O)C(C)(N2CCCCC2)C1=O (centres undefined)
inactive: [1] 13.4% | [2] 5.3% | [3] 25.9% | [4] 15.2% | [5] 10.7% | [6] 28.7%

N.N.N.N.N.[Co+3].[I-].[N-]=[N+]=[N-]
inactive: [1] -0.25% | [2] 32.8% | [3] -25.4% | [4] 20.4% | [5] -6.05% | [6] -9.05%

O=[As](c1ccccc1Br)(c1ccccc1Br)c1ccccc1Br
inactive: [1] 70% | [2] 19.2% | [3] 58.7% | [4] 13.4% | [5] 22.2% | [6] 20.9%

O=P(O)(O)CCP(=O)(O)O
inactive: [1] -14.5% | [2] 17.9% | [3] -13.4% | [4] 21.8% | [5] -13.7% | [6] -13.7%

C[C@@]1(C(=O)c2ccccc2)N(c2ccccc2)[C@@]1(C)C(=O)c1ccccc1
inactive: [1] 8.9% | [2] 8.3% | [3] 4.35% | [4] 21.8% | [5] 16.1% | [6] 32.4%

Cc1cc(C)c(O)c(C)c1
inactive: [1] 10.2% | [2] -18.3% | [3] -5.45% | [4] 14.4% | [5] -5.25% | [6] 4.45%

CC(C)CCON=O
inactive: [1] -11.3% | [2] -9.4% | [3] -28.2% | [4] -9.05% | [5] -13.1% | [6] -35.6%

OC1NC2CC3NC(O)C(O)NC3CC2NC1O (centres undefined)
inactive: [1] -16.6% | [2] -4.25% | [3] 12.7% | [4] 22.9% | [5] 16.1% | [6] 11.4%

CCOP(=S)(OCC)Oc1cnn(C)c(=S)c1Cl
inactive: [1] 12.8% | [2] -18.6% | [3] -0.85% | [4] 10.3% | [5] -4.85% | [6] 8.05%

CO[C@H]1C[C@H](O[C@H]2CC[C@]3(C=O)[C@H]4CC[C@]5(C)[C@@H](C6=CC(=O)OC6)CC[C@]5(O)[C@@H]4CC[C@]3(O)C2)O[C@H](C)[C@H]1O
inactive: [1] 33.4% | [2] -11.3% | [3] 8.6% | [4] 0.55% | [5] -6.45% | [6] 32.3%

Cc1ccc2nc(CCl)[nH]c2c1
inactive: [1] 31.6% | [2] -5.65% | [3] 34% | [4] 18.4% | [5] -18.1% | [6] 58.7%

CC(=O)Nc1ccc(-c2ccccc2)cc1
inactive: [1] 39.7% | [2] 24.8% | [3] 46.6% | [4] 17.9% | [5] -0.5% | [6] 32.9%

Cc1cc(S(=O)(=O)F)ccc1NC(=O)/C=C/c1ccc([N+](=O)[O-])cc1
inactive: [1] 8.95% | [2] 4% | [3] 0.75% | [4] 0.55% | [5] 21.4% | [6] -8.15%

C=CCNC(=S)/N=C/c1c(O)[nH]c(=O)[nH]c1=O
inactive: [1] -64.8% | [2] -50.4% | [3] -44.9% | [4] -47% | [5] -15.8% | [6] -44.1%

O=C(O)c1ccc([N+](=O)[O-])c([N+](=O)[O-])c1
inactive: [1] 22.2% | [2] 4.95% | [3] 32.9% | [4] 7.05% | [5] 10% | [6] 24.6%

C1CN([PH+](N2CC2)N2CC2)CCO1.C1CN([PH+](N2CC2)N2CC2)CCO1.[Cl][Pt][Cl]
inactive: [1] 5.3% | [2] 26.6% | [3] 10% | [4] -8.85% | [5] -3.35% | [6] 22.7%

COC(=O)CP(=O)(OC)OCC(F)(F)F (centres undefined)
inactive: [1] -32.8% | [2] -14.4% | [3] -23.5% | [4] -6% | [5] -33.6% | [6] -25.3%

CC(=O)OC(C)(C)/C=C/C(=O)[C@](C)(O)[C@H]1[C@H](O)C[C@@]2(C)[C@@H]3CC=C4[C@@H](C[C@H](O)C(=O)C4(C)C)[C@]3(CO)C(=O)C[C@]12C
inactive: [1] 21.1% | [2] -12.9% | [3] 15.3% | [4] -7.8% | [5] 18.6% | [6] 18.9%

Cc1cc(C)c(O)c(CN2CCCCC2)c1
inactive: [1] 4.35% | [2] 13.1% | [3] 32.8% | [4] -4% | [5] 19.6% | [6] 14.5%

O=C1OC(C(O)CO)C(O)=C1OC[N+]1(CCCl)CCN(CCCl)CC1 (centres undefined)
inactive: [1] 11.8% | [2] 12.7% | [3] 4.9% | [4] 4.7% | [5] 10.3% | [6] 9.4%

CN(C)C(=O)Sc1c(S(=O)(=O)F)ccc(Cl)c1Cl
inactive: [1] 22.4% | [2] 14.8% | [3] 10.3% | [4] 20.9% | [5] 6.15% | [6] 8.6%

N=c1nc(N)n2c(N)nc(=N)n12
inactive: [1] 19.9% | [2] 12.7% | [3] -1.55% | [4] 4.05% | [5] -1.75% | [6] 2.45%

O=C(O)C(CP(=O)(O)O)=C(Cl)Cl
inactive: [1] -21.4% | [2] 12.3% | [3] -13.9% | [4] -8.95% | [5] -6.15% | [6] -9.75%

C[C@]12CCC(=O)C[C@@H]1CC[C@@H]1[C@@H]2CC[C@]2(C)[C@@H]3OCCC[C@H]3C[C@@H]12
inactive: [1] 22.4% | [2] -0.5% | [3] 46.5% | [4] 14.7% | [5] 19.1% | [6] 39.2%

N#CNC(N)=S
inactive: [1] -13.8% | [2] -10.3% | [3] -10.3% | [4] -8.7% | [5] -14.3% | [6] -8.35%

CCOP(=O)(OCC)Oc1ccc(S(C)=O)cc1 (centres undefined)
inactive: [1] -1.95% | [2] -14.8% | [3] -1% | [4] -10.2% | [5] 8.75% | [6] -0.25%

CCN(CC)C(=O)CCNC(C)Cc1c[nH]c2ccccc12 (centres undefined)
inactive: [1] -4.1% | [2] -13.7% | [3] 39.9% | [4] 22.1% | [5] 8.85% | [6] -37.5%

CN(C)C(=O)O/N=C(\c1ccccc1)C(F)(F)F
inactive: [1] 35.7% | [2] -0.15% | [3] 20.5% | [4] 15.4% | [5] 20.7% | [6] 30.6%

O=C(O)c1cc([N+](=O)[O-])cc([N+](=O)[O-])c1
inactive: [1] -3% | [2] 1.3% | [3] 2.75% | [4] -34.2% | [5] -30.9% | [6] 43.2%

c1ccc(NNc2ccccc2)cc1
inactive: [1] 8.5% | [2] 1.7% | [3] 0.95% | [4] -14.1% | [5] -6.15% | [6] -5.65%

CCCCCCCC(=O)[O-].N.N.N.N.N.[Co+3].[O-][Cl+3]([O-])([O-])[O-]
inactive: [1] -16.1% | [2] 20.2% | [3] -46.8% | [4] 9.1% | [5] -10.7% | [6] -13.3%
